An excerpt weighted towards active compounds, which were near 3.9% of everything screened.
PrPC surface inh: inhibitors of human cell surface prion protein PrPC, primary screen, cell-based, TR-FRET; Major prion protein (Homo sapiens), P04156; TR-FRET read-out; inhibition, % at 13.8 µM; 0.43% of 370,000 active; AID 720596, 2013; in the data active means inhibition above about 24%; further: 0% = median of the test wells and 100% = reference compound wells
3CLpro inhibitor: SARS-CoV 3CLpro protease inhibitors, primary screen, biochemical, quenched FRET | Replicase polyprotein 1ab (Severe acute respiratory syndrome coronavirus), P0C6X7 | recombinant SARS-CoV 3CLpro, quenched FRET peptide cleavage | inhibition, % at 6 µM | 0.14% of 290,000 active | AID 1706, 2009; in the data active means inhibition above about 12%
FBA Mtb inh: Mtb FBA enzyme inhibitors, primary screen, biochemical, fluorescence, strain H37Rv; purified M. tuberculosis FBA, fluorescence read-out; inhibition, % at 1 µM; 2.3% of 360,000 active; in the data active means inhibition above about 27%;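 further: 0% = vehicle and 100% = reference inhibitor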
GDH-TPI inh: GDH-TPI coupling enzyme inhibitors, primary screen, artefact control for M. tuberculosis FBA inhibitor project, biochemical, absorbance, full deck; GDH-TPI coupled enzyme counterscreen, NADH absorbance; inhibition, % at 4.8 µM; 1.2% of 360,000 active; in the data active means inhibition above about 30%;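 further: 0% = DMSO wells and 100% = wells lacking the enzyme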
Vc quorum ag: inducers of Vibrio cholerae quorum light production without autoinducers, primary screen, BH1578 luxS cqsA deficient, single point | activation, % at 18.7 µM | AID 588436, 2011 | 0.16% of 350,000 active | V. cholerae BH1578 lux reporter, luminescence, 6 h; in the data active means activation mostly above about 9.7%, no sharp cut-off
PrPC confirm: confirmation of inhibitors of cell surface human prion protein, confirmation, cell-based, TR-FRET; shares compounds with PrPC surface inh; cell surface PrPC level; inhibition, % at 13.8 µM; 65% of 1,500 active; AID 743200, 2013; in the data active means inhibition above about 25%
LD9 tox: cytotoxicity in LD9 cells, cytotoxicity control for cell surface PrPc inhibitor project, cell-based, luminescence, high throughput | shares compounds with PrPC surface inh | luminescence viability | inhibition, % at 13.8 µM | 29% of 1,500 active | AID 743201, 2013; in the data active means inhibition above about 9.5%
Active calls of the source: *.

`Cc1ccc(S(=O)(=O)N(C)C)cc1NC(=O)COC(=O)Cc1ccsc1` gave PrPC surface inh -7, FBA Mtb inh -1, GDH-TPI inh -8 and Vc quorum ag -1.
For COC(=O)c1ccc2nc(-c3ccc(C)cc3)c(Cc3cccc(Cl)c3)n2c1 the results were PrPC surface inh 8.
Clc1ccc(CSc2nnnn2-c2ccc3c(c2)OCO3)c(Cl)c1 was read as PrPC surface inh 5, 3CLpro inhibitor -1, FBA Mtb inh 0, GDH-TPI inh -5 and Vc quorum ag -2.
For Cc1ccc2nc(Br)c3c(c2c1)OC(CBr)C3 (centres undefined) the results were PrPC surface inh 29*, 3CLpro inhibitor 3, FBA Mtb inh 1, GDH-TPI inh 11, Vc quorum ag 0, PrPC confirm 43* and LD9 tox -4.
CCCCCCCCN1C(=O)[C@@H](CC(=O)N2CCCC2)C[C@@]2(C(=O)OC)C1=C[C@H](C(C)C)O[C@@H]2C1CC1 was read as PrPC surface inh 30*, PrPC confirm 36* and LD9 tox -3.
Screening COc1cccc(-n2c(SCC(N)=O)nc3c([nH]c4ccccc43)c2=O)c1 returned PrPC surface inh 3, 3CLpro inhibitor -2, FBA Mtb inh 0, GDH-TPI inh 14 and Vc quorum ag -2.
Screening CCOC(=O)[C@@]12CCCC3=C1N(CCC3)C(=O)[C@H]2CC(=O)NCC12CC3CC(CC(C3)C1)C2 returned PrPC surface inh -9.
`CN(CC(=O)Nc1ccccc1Br)C(=O)c1ccc(COc2ccccc2)cc1` gave PrPC surface inh 7, 3CLpro inhibitor 8, FBA Mtb inh 2, GDH-TPI inh 10 and Vc quorum ag 0.
CC1CCOC(=O)C=CC=CC(=O)OC2CC3OC4C5OC5(C)C(O)CC4(COC(=O)C1O)C2(C)C31CO1 (centres undefined) was read as PrPC surface inh 84*, FBA Mtb inh -3, GDH-TPI inh 7, Vc quorum ag inactive, PrPC confirm 101* and LD9 tox 46*.
For O=C(CSc1cccc2cccc(Cl)c12)OCC(=O)N1CCN(C(=O)c2ccco2)CC1 the results were PrPC surface inh 43*, 3CLpro inhibitor 6, FBA Mtb inh -3, GDH-TPI inh 8, Vc quorum ag -3, PrPC confirm 44* and LD9 tox -1.
`Nc1ccc2ccc(NS(=O)(=O)N3CCCCC3)cc2c1` gave PrPC surface inh 31*, PrPC confirm 12 and LD9 tox 9.
`C=C1C(=O)OC2CC1C(OC(C)=O)CC(C)=CCCC(C)=CCCC2(C)O` (centres undefined) gave PrPC surface inh 29*, FBA Mtb inh -1, GDH-TPI inh 3, Vc quorum ag 0, PrPC confirm 33* and LD9 tox 43*.
For CCc1nonc1NC(=O)c1oc2cc(Br)ccc2c1C the results were PrPC surface inh 28*, 3CLpro inhibitor 3, FBA Mtb inh 3, GDH-TPI inh 12, Vc quorum ag 1, PrPC confirm 91* and LD9 tox -5.
`CCc1nc(SCC(=O)NNC(=O)c2ccc(OC)cc2)c2ccccc2n1` gave PrPC surface inh 109*, 3CLpro inhibitor 5, FBA Mtb inh 0, GDH-TPI inh 1, Vc quorum ag 0, PrPC confirm 116* and LD9 tox -10.
Screening O=C(Nc1ccc2ccccc2c1)C(c1ccc(C(F)(F)F)cc1)n1c(=O)c(-c2cc3ccccc3[nH]2)nc2ccccc21 (centres undefined) returned PrPC surface inh 8.
`COc1ccc(NC(=O)C[C@H]2C(=O)N(c3ccc(OC)cc3)C[C@@H]2C)cc1` gave PrPC surface inh 2, FBA Mtb inh 2, GDH-TPI inh 4 and Vc quorum ag 0.
Screening O=C(Nc1ccccc1)Nc1cc(OCC(F)(F)F)cc(OCC(F)(F)F)c1 returned PrPC surface inh 38*, 3CLpro inhibitor -1, FBA Mtb inh -5, GDH-TPI inh 0, Vc quorum ag 0, PrPC confirm 28* and LD9 tox 14*.
COc1ccc2c(c1)[C@]1(C(=O)N2C)C2=C(CCCC2=O)Oc2cc(C)oc(=O)c21 was read as PrPC surface inh 2.
Screening CCc1ccccc1NC(=O)C1CCCN(S(=O)(=O)c2ccc3c(c2)CC(C)N3C(C)=O)C1 (centres undefined) returned PrPC surface inh 31*, 3CLpro inhibitor 3, FBA Mtb inh 4, GDH-TPI inh 8, Vc quorum ag 0, PrPC confirm 16 and LD9 tox -3.
COc1ccc(/C=C2/SC(=S)NC2=O)cc1OCc1ccccc1 was read as PrPC surface inh -2, 3CLpro inhibitor 3, FBA Mtb inh -1, GDH-TPI inh 19 and Vc quorum ag 0.
Screening O=C(Nc1ccc(OC(F)F)cc1)Nc1cccc(C(F)(F)F)c1 returned PrPC surface inh 35*, 3CLpro inhibitor 2, FBA Mtb inh -2, GDH-TPI inh -7, Vc quorum ag inactive, PrPC confirm 23 and LD9 tox 22*.
`COC(=O)[C@]12CCCCC=C1N(Cc1ccc(OC)cc1)C(=O)[C@@H]2CC(=O)N1CCN(C(=O)c2ccco2)CC1` gave PrPC surface inh 3.
CCN(CC)c1ccc(/C=C2/C(=O)N(c3ccc([N+](=O)[O-])cc3)N=C2N2CCOCC2)cc1 was read as 3CLpro inhibitor -4.
Screening O=C(CSc1nc2ccccc2c(=O)n1CCCN1CCOCC1)NC12CC3CC(CC(C3)C1)C2 returned PrPC surface inh -2, 3CLpro inhibitor -2, FBA Mtb inh 0, GDH-TPI inh 11 and Vc quorum ag inactive.
`CC1=CC2OC3CC4OC(=O)C=CC=CC(C(C)O)OCC(O)C5(C)OC5C(=O)OCC2(CC1O)C4(C)C31CO1` (centres undefined) gave PrPC surface inh 89*, FBA Mtb inh 5, GDH-TPI inh 12, Vc quorum ag inactive, PrPC confirm 96* and LD9 tox 60*.
For NC(=S)N/N=C1\CC(n2nnn(-c3cccc(Cl)c3)c2=S)C2COC1O2 (centres undefined) the results were PrPC surface inh 28*, 3CLpro inhibitor -3, FBA Mtb inh -2, GDH-TPI inh 1, Vc quorum ag -1, PrPC confirm 42* and LD9 tox -4.

Screens: PubChem BioAssay, several laboratories
